# A selection: hits, their analogues and other compounds. The true share with any hit is near 2.6%.
# Cruzain Triton = cruzain (T. cruzi) inhibition with detergent; purified cruzain, Z-FR-AMC fluorescence, 0.01% Triton; AID 1478; Potency, µM, hits mostly inhibitors; 0.43% of 200,000 active; P25779; also: nearly all actives have a fitted effect of over 40% in size
# Target sequence (P25779 123-467 limits assumed): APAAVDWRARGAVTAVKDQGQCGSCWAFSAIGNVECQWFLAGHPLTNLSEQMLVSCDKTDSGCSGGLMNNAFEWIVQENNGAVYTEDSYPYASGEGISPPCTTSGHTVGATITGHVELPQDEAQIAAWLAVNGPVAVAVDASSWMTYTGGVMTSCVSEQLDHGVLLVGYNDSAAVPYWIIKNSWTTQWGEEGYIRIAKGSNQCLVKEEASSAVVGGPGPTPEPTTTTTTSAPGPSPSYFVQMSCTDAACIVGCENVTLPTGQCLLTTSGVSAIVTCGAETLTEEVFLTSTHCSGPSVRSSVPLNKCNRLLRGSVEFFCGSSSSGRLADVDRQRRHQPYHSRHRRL
#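 Sodium acetate buffer (100 mM, pH 5.5) containing 5 mM DTT and 0.01% Triton X-100 hosted 1.5 nM cruzain and test compound for 15 min at room temperature. Cleavage of 2 uM Z-FR-AMC was then tracked by fluorescence.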
# Cruzain noTriton = cruzain (T. cruzi) inhibition without detergent; P25779; purified cruzain, Z-FR-AMC fluorescence, no detergent; Potency, µM, usual class: inhibitors; 2.3% of 200,000 active; also: nearly all actives have a fitted effect of over 40% in size
#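 Detergent-free condition (0.00005% Triton X-100) in acetate buffer pH 5.5 with DTT. 1.5 nM enzyme and compound were pre-mixed 15 min, then 2 uM Z-FR-AMC substrate added; reaction progress from fluorescence change between first and third reads (60 s).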
# A number is an active result; i = inactive; ? = inconclusive; ! = repeats disagree. Calls follow the shape of the dose curve; as a rule, active = well fitted curve in the direction sought with a large enough effect; inconclusive = small, poorly fitted or top-dose-only effect, or another doubt; inactive = no such curve, though single readings can be large; an effect the other way counts as inactive or inconclusive.
SMILES,Cruzain Triton,Cruzain noTriton
COc1ccc(/C=C/C(=O)Nc2cc(C)nn2-c2nc3ccccc3[nH]2)cc1,i,?
COc1cc(C=O)c([N+](=O)[O-])cc1OC,i,i
O=C(Nc1ncccc1O)c1cccc(S(=O)(=O)N2CCc3ccccc32)c1,i,i
Cc1cccc(OCc2nnc(SCC(=O)N3c4ccccc4Sc4ccc(Cl)cc43)o2)c1,i,12.6µM
O=C(Nc1nc2ccc(Cl)cc2s1)c1ccc(N2CCCCC2)c([N+](=O)[O-])c1,i,5µM
CCCCc1ccc(NC(=O)COc2cccc3c(=O)n(C)ccc23)cc1,i,20µM
CCN(CC)S(=O)(=O)c1ccc2c(c1)N(CC(=O)N1CCN(c3cccc(OC)c3)CC1)C(=O)CO2,i,?
CCn1c(CN2CCCCC2)nc2cc(NC(=O)COc3ccc([N+](=O)[O-])cc3)ccc21,i,i
CCCOc1ccc(NC(=O)CC2C(=O)N(c3ccc(OC)cc3)C(=O)N2CCc2ccncc2)cc1 (stereo not given),i,i
COc1ncc2nc(-c3ccc(F)cc3)c(=O)n(-c3ccccc3)c2n1,i,i
Cc1sc(NC(=O)CSc2nc(N)n(CC(=O)c3ccccc3)n2)c(C#N)c1C,i,?
C[C@@H]1OC(OC2CC[C@@]3(C)C(CC[C@@]4(C)C3CC=C3C5CC(C)(C)CC[C@]5(C(=O)OC5OCC(O)[C@@H](O)[C@@H]5OC5O[C@@H](C)[C@H](O[C@H]6OC(CO)C(O)C(O)C6O)C(O)C5O)C(O)C[C@@]34C)C2(C)C)C(O)C(O)[C@H]1OC1OCC(O)C(O)[C@H]1O (stereo not given in full),i,?
O=C(CNC(=O)c1ccc(F)cc1)OCc1cc(=O)n2ccsc2n1,i,i
Cc1ccc(N2CC(NC(=O)c3cccs3)CC2=O)cc1 (stereo not given),i,i
CC(C)(C)C1CCc2c(sc(NC(=O)C3c4ccccc4Oc4ccccc43)c2C(N)=O)C1 (stereo not given),i,10µM
CC1=C(/C=C/C(C)=C/C=C/C(C)=C/C(=O)Nc2ccc(O)cc2)C(C)(C)CCC1,i,15.8µM!
CCOC(=O)c1ccc(NC(=O)CC2S/C(=N/N=C/c3c[nH]c4ccccc34)NC2=O)cc1 (stereo not given),i,?
Clc1ccc2nc(N3CCN(c4ccccc4)CC3)sc2c1,i,20µM
Cc1cccc(N(CC(N)=O)C2SC(=O)N(Cc3cccc(C(=O)O)c3)C2=O)c1 (stereo not given),i,i
Cc1c(/C=N/NC(=O)CNc2ccccc2)c2ccccn2c1C(=O)c1ccc(Cl)cc1,i,?
O=C(Nc1ccncc1)c1cn(-c2ccccc2)nc1-c1cccs1,i,i
COC(=O)c1ccc(C(NC(=O)OCc2ccccc2)/C(F)=C/[C@@H](C)C(=O)NCc2nc3ccccc3s2)cc1 (stereo not given in full),i,i
CN(c1ccccc1)S(=O)(=O)c1ccc(Cl)c(C(=O)Nc2nc3ccccc3[nH]2)c1,i,?
CC(=O)N1CCc2c(sc3c2c(=O)n(CCc2ccccc2)c(=O)n3Cc2ccccc2C)C1,i,?
COc1cccc(-c2nccc(NCc3ccccc3)n2)c1,i,i
SMILES,Cruzain Triton,Cruzain noTriton
CCOC(=O)c1ccc(S(=O)(=O)NNC(=O)COc2ccccc2C)cc1,i,i
C#CCSc1nc(-c2ccccc2)cc(-c2ccccc2)c1C#N,i,i
Cc1ccc(CC(=O)N/N=C/c2ccc(OC(=O)c3ccc([N+](=O)[O-])cc3)cc2)cc1,i,?
COc1ccc(/C=C(\C#N)C(=O)Nc2cc(S(=O)(=O)N3CCOCC3)ccc2N2CCCC2)cc1,i,?
CCC(/C=N/Nc1ccc(S(=O)(=O)N2CCCC2)cc1[N+](=O)[O-])CC,i,20µM
Cc1cc([N+](=O)[O-])cc(C)c1OCC(=O)N/N=C/c1ccc(OC(=O)c2ccccc2)cc1,i,13µM
COC(=O)c1cc(=O)n(Cc2ccc3c(c2)OCO3)c(=Nc2ccc(F)c(Cl)c2)s1,i,20µM
CS(=O)(=O)N1CCC2(CC1)CN(Cc1ccc(C#N)cc1)C2,i,i
C=Cc1ccc(Cn2c(=O)n(-c3cccc(C)c3)c(=O)c3c2c2cc(C)ccc2n3C)cc1,i,25.1µM
CCOC(=O)/C=c1\s/c(=C\c2ccc(C)cc2)c(=O)n1CC(=O)NCc1ccco1,i,16µM
CCOC(=O)C1=C(Cc2ccc(Cl)cc2)C(=O)c2ccccc2C1=O,i,16µM
CC(=O)Oc1cc(OC(C)=O)c2c(c1)OC(c1ccc(OC(C)=O)c(OC(C)=O)c1)C(OC(C)=O)C2 (stereo not given),i,?
COc1ccc(NC(=O)CSC2=Nc3ccccc3C3=NC(CCC(=O)NCc4ccco4)C(=O)N23)cc1 (stereo not given),i,i
O=C(Nc1nnc(S(=O)(=O)N2CCc3ccccc32)s1)c1ccccc1Cl,i,i
O=[N+]([O-])c1cc(-c2cnc3ccccc3n2)ccc1Oc1ccc(Br)cc1,i,25µM
COc1ccccc1NC(=O)CN1C(=O)CC(c2ccc(C)c(C)c2)=Nc2ccccc21,i,i
Cc1ccc(NC2=C/C(=N/S(=O)(=O)c3cccs3)c3ccccc3C2=O)cc1C,i,10µM
Cc1nn2cc(-c3ccc(-c4ccccc4)cc3)nc2s1,i,13µM
C=CCC(C)(O)c1ccc(OC)cc1 (stereo not given),i,i
O=C(Nc1ccc2nc(-c3ccc4nc[nH]c4c3)[nH]c2c1)c1cccs1,13µM,?
CCCN(CCC)S(=O)(=O)c1ccc(C(=O)Nc2cccc(-c3nc4ccccc4[nH]3)c2)cc1,i,7.94µM
Cc1ccc(N=CC2=C(O)CC(c3ccco3)CC2=O)cc1 (stereo not given),i,i
O=C(Cc1ccccc1)Nc1nnc(-c2cccc([N+](=O)[O-])c2)s1,i,16µM
Fc1ccccc1-c1nc(-c2ccccc2)no1,i,i
O=C(Cn1c(=O)oc2cc(S(=O)(=O)NCc3ccccc3)ccc21)NCc1ccccc1Cl,i,i
SMILES,Cruzain Triton,Cruzain noTriton
O=C(COc1cccc(Cl)c1)N/N=C\c1cc2ccccc2nc1Cl,i,i
Cc1ccc2cccc(NC(=O)c3ccc(-c4cccc([N+](=O)[O-])c4)o3)c2n1,i,i
CSc1nc2nc(-c3ccccc3)cc(C(F)(F)F)n2n1,i,i
CCOC(=O)c1oc2ccccc2c1NC(=O)C1CCCCC1,i,i
CC(=O)OCC1OC(n2cnc3c(Cl)nc(Cl)nc32)C(OC(C)=O)C1OC(C)=O (stereo not given),i,i
O=C(N/N=C/c1cn(-c2ccccc2)nc1-c1cc2ccccc2o1)c1ccncc1,i,i
O=C(Nc1ccc2c(c1)CCC2)c1ccc(F)cc1,i,i
COc1cc(C(=O)Nc2nc(-c3ccc(Cl)cc3)c(C)s2)ccc1OCC(=O)Nc1ccc(F)cc1,i,16µM
Cc1ccc(S(=O)(=O)Nc2cc3c(C(=O)OCc4ccccc4)c(C)oc3c3ccccc23)cc1,i,7.9µM
Cc1ccc(NC2CC(=O)N(c3ccc(N4CCCCC4)cc3)C2=O)cc1 (stereo not given),i,7.9µM
Cc1cc(C)cc(-n2nnnc2SCC(=O)Nc2nc(-c3ccc(Cl)cc3)cs2)c1,i,6.3µM
O=C(Nc1cccc(C(F)(F)F)c1)c1cc2ccc3cccnc3c2[nH]1,i,i
CCn1nnc(NC(=O)c2cccc(-c3cc4ccccc4oc3=O)c2)n1,i,i
COc1ccc(NS(=O)(=O)c2ccc3nc(COc4cccc5ccccc45)[nH]c3c2)cc1,i,31.6µM
N=C(N)SCc1cccc(-c2nc3ccccc3c(=O)o2)c1,i,i
COc1cc(NC(=O)C2CCN(S(=O)(=O)c3c(C)noc3/C=C/c3cccs3)CC2)cc(OC)c1,i,16µM

# From PubChem BioAssay
